# Bioassay records from PubChem BioAssay.
# MITF TRPM1 inh – inhibitors of MITF-driven TRPM1 promoter in melanoma cells. AID 488899. SK-MEL-5 TRPM1 promoter luciferase, 24 h. inhibition, % at 12.5 µM. hit rate 0.83% among 330,000;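 active = mean inhibition across replicates of 60% or more, whatever share of single replicates reaches that level; inconclusive = some that reach 60%, reason not given; inactive = mean inhibition across replicates below 60%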
# esBAF inh – inhibitors of esBAF chromatin remodeling in mouse ES cells; hit rate 2% among 350,000; Bmi1-luciferase knock-in reporter, 24 h; 100% = twice the neutral-well signal; AID 602393; reporter increase, % at 12.5 µM; in the data active = activation above about 40%; inconclusive = no clear call, values can overlap the other calls;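 also: 0% = median of the plate's neutral control wells and 100% = double that signal; a rise in the Bmi1 reporter signal indicates esBAF inhibition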
# EWS-Fli block – blocks EWS/Fli oncoprotein-driven transcription | A673 NR0B1-luciferase reporter, viability-normalised | inhibition, % at 12.6 µM | hit rate 0.67% among 350,000 | AID 651661;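 active = mean inhibition of at least 50% after viability correction, with every replicate also passing that limit; inconclusive = mean reaches 50% but only one of two replicates passes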;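 also: firefly luciferase signal divided by Alamar Blue viability fluorescence both relative to DMSO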
# MITF act – increases MITF-driven TRPM1 promoter luciferase signal; SK-MEL-5 TRPM1-promoter luciferase, 24 h; % of positive control, neutral wells = 0; hit rate 0.75% among 300,000; activation, % at 12.5 µM; AID 588334;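 active = mean activation of at least 80% with every replicate also reaching 80%; inconclusive = mean reaches 80% but some replicate falls short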;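 also: 0% = neutral control wells and 100% = parthenolide positive control wells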
# Wnt act – Wnt/beta-catenin pathway activation. activation, % at 9.35 µM. Wnt/beta-catenin reporter cell assay, activator, plate reader. hit rate 1.2% among 300,000; in the data active = activation above about 30%, passing the limit was not always enough; inconclusive = no clear call, values can overlap the other calls;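 also: 0% = neutral control wells and 100% = positive control wells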
# PAX8 inh HTS – PAX8 transcriptional activity inhibition. RMG-I TPO-luciferase reporter, SteadyGlo, 24 h. inhibition, % at 12.6 µM. hit rate 1.2% among 360,000. AID 652154;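 active = mean replicate inhibition at least 60% with every replicate also reaching 60%; inconclusive = only one of the two criteria is met; inactive = mean below 60% and not all replicates reaching 60%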;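 also: luciferase light reporting Pax8 driven TPO promoter activity; plate controls were median of neutral control wells for no effect and mitoxantrone controls for full effect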
# Starred values were filed as active, the others as inactive; i = inactive; ? = inconclusive; nt = no result given. Sampled rows, rich in hits. Any-hit rate of the full collection: about 4%.
SMILES,MITF TRPM1 inh,esBAF inh,EWS-Fli block,MITF act,Wnt act,PAX8 inh HTS
Brc1ccc(-c2cn3nc4c(nc3n2)CCCC4)cc1,36,nt,nt,-37,nt,nt
Cc1ccccc1OCC(=O)N/N=C/c1ccc([N+](=O)[O-])o1,79*,nt,3,-77,2,18
Cc1cc(C(=O)Cn2ncc(Cl)c(Cl)c2=O)c(C)n1CC(F)(F)F,43,nt,17,-41,20,2
CC(=O)Nc1ccc(CN2C(=O)C(CCc3ccccc3)ON=C2c2cnccn2)cc1 (centres undefined),nt,47*,-35,nt,7,-55
N/C(=N\OC(=O)c1ccc(Cl)cc1Cl)c1cccnc1,-24,5,nt,24,32*,-192
COCCNC(=O)c1cc2c(c(-c3cccc(-c4cccc(F)c4)c3)n1)[C@H](CCO)N([S@@](=O)C(C)(C)C)C2,nt,-2,11,nt,nt,19
C[C@@H]1CN([C@@H](C)CO)C(=O)c2cc(NS(=O)(=O)c3cn(C)cn3)ccc2O[C@@H](C)CCCCO[C@@H]1CN(C)C(=O)Nc1ccc(F)cc1,nt,1,-8,nt,nt,-10
CCOC(=O)c1c(-c2ccc(F)cc2)csc1NC(=O)CN1C(=O)NC2(CCCCC2C)C1=O (centres undefined),-18,nt,22,20,0,99*
CC(=O)Nc1c(Br)cc2c(c1Br)C(=O)c1ccccc1-2,-3,nt,-3,3,4,-3
Cc1noc(C)c1NC(=O)N[C@H]1C=C[C@@H](CC(=O)NCc2ccc(Cl)c(Cl)c2)O[C@@H]1CO,nt,0,3,nt,nt,-15
CCOc1ccc(NC(=O)c2ccc(Br)o2)c([N+](=O)[O-])c1,-50,50*,nt,45,-2,-72
CN(C(=O)c1cc(-c2ccc3c(c2)OCO3)on1)c1ccccc1,-96,68*,-51,101*,14,-109
COc1ccc2oc(=N)c(C(=O)Nc3ccc(C)cc3)cc2c1,-27,43*,-91,25,13,-5
CCCCOc1ccc(C)cc1CN(CCO)CCO,-7,4,nt,6,nt,nt
Cc1ccc(CONC(=O)c2cccc(C)c2)cc1,-29,25,-54,33,2,-53
Cc1c(C(=O)N2c3ccccc3CC2C)oc2ccccc12 (centres undefined),-58,85*,-75,57,51*,nt
COc1ccc(/C=C/C(=O)NC2CCCCCCC2)cc1S(=O)(=O)N1CCOCC1,-28,51*,17,30,6,-57
CCc1ccc(NC(=O)c2cccnc2)cc1,-67,46*,nt,74,53*,-113
CCC(=O)N[C@H]1C=C[C@H](CC(=O)NCc2ccc(OC)cc2)O[C@H]1CO,nt,1,7,nt,nt,3
CN(Cc1nc(-c2ccccc2)no1)C1CCOCC1,-62,31,-55,65,41*,-90
COc1ccc(S(=O)(=O)N(C)C[C@@H]2OCCCC[C@H](C)Oc3ccc(NS(=O)(=O)c4c(C)noc4C)cc3C(=O)N([C@H](C)CO)C[C@H]2C)cc1,nt,3,-5,nt,nt,14
O=S(=O)(NCC[C@@H]1CC[C@H](NS(=O)(=O)c2cccc(Cl)c2)[C@H](CO)O1)c1cccc(F)c1,nt,6,-1,nt,nt,1
CO[C@H]1CN(C)C(=O)c2cc(NC(=O)C3CC3)ccc2OC[C@@H](C)N(C(=O)CN2CCOCC2)C[C@H]1C,nt,-2,6,nt,nt,-8
CC[C@@H](C(=O)[C@@H](C)[C@@H](O)[C@H](C)[C@@H]1O[C@@H]([C@@H](CC)C(=O)O)CC[C@@H]1C)[C@H]1O[C@]2(C=C[C@@H](O)[C@]3(CC[C@@](C)([C@H]4CC[C@](O)(CC)[C@H](C)O4)O3)O2)[C@H](C)C[C@@H]1C,78*,-54,12,-77,-30,109*
COc1ccc(C(=O)N2CCN(C(=O)c3cc(OC)c(OC)c(OC)c3)CC2)cc1,-18,0,nt,16,0,nt
SMILES,MITF TRPM1 inh,esBAF inh,EWS-Fli block,MITF act,Wnt act,PAX8 inh HTS
C[C@@H]1CCCCO[C@@H](CN(C)Cc2ccc(Cl)c(Cl)c2)[C@@H](C)CN([C@@H](C)CO)C(=O)c2cc(NC(=O)c3ccccc3)ccc2O1,nt,7,9,nt,nt,66*
Cc1snc(SCC(=O)c2ccc(Cl)cc2)c1C#N,-117,30,nt,126*,nt,nt
COc1cccc(-c2noc(CCC(=O)Nc3cccnc3)n2)c1,-32,52*,nt,34,nt,nt
CC(C)(C)NC(=O)/C=C/c1ccc(C(F)(F)F)cc1,-10,nt,-16,11,77*,-21
COc1ccccc1NC(=O)/C=C\c1ccco1,-26,54*,-18,31,9,-18
C[C@H]1CN([C@@H](C)CO)S(=O)(=O)c2ccc(-c3cccc(C#N)c3)cc2O[C@@H]1CN(C)Cc1cccc(F)c1,nt,-9,30,nt,nt,42
CC(C)NC(=O)N(C)C[C@H]1OCCCC[C@@H](C)Oc2ccc(NC(=O)c3ccccc3)cc2C(=O)N([C@@H](C)CO)C[C@@H]1C,nt,nt,nt,nt,nt,-3
COc1ccccc1-[n+]1c(C)cc(/C=C2\Sc3ccccc3N2C)cc1C,93*,-84,39,-94,-16,67*
CCN(CC)CCOc1ccc2c(c1)C(=NO)c1cc(OCCN(CC)CC)ccc1-2,103*,-81,nt,-102,-2,nt
Cc1ccc(S(=O)(=O)Nc2ccc3c(c2)C(=O)N([C@H](C)CO)C[C@@H](C)[C@H](CN(C)Cc2ccc(C(F)(F)F)cc2)OCCCC[C@@H](C)O3)cc1,nt,-1,13,nt,nt,102*
COc1cc(Cl)nn(-c2ccccc2)c1=O,5,-5,nt,1,0,-1
COCC(=O)N[C@H]1C=C[C@H](CC(=O)NCc2ccccc2OC)O[C@@H]1CO,nt,-3,1,nt,nt,-13
C[C@@H]1CN([C@@H](C)CO)C(=O)c2cccc(NS(=O)(=O)c3ccc(F)cc3)c2O[C@H]1CN(C)Cc1ccc(-c2ccccc2)cc1,nt,-3,38,nt,nt,78*
COC(=O)c1ccc(Nc2nc(N3CCOCC3)nc(N3CCOCC3)n2)cc1,-90,-6,9,93*,1,21
CC(C)CNc1ncnc2c1ncn2[C@H]1CN(Cc2ccco2)C[C@@H](CO)O1,nt,-2,-10,nt,-2,84*
O=C(Nc1cnn(Cc2c(Cl)cccc2Cl)c1)c1ccc([N+](=O)[O-])cc1,-24,73*,nt,29,nt,nt
COc1ccc(/C(N)=N/OC(=O)Cc2cccs2)cc1,-89,60*,-100,?,-2,28
C[C@@H]1CN([C@@H](C)CO)C(=O)c2ccccc2-c2ccccc2CO[C@H]1CN(C)Cc1ccccc1C(F)(F)F,nt,nt,23,nt,nt,79*
O=C(NC1CCN(S(=O)(=O)c2cccc([N+](=O)[O-])c2)CC1)C1CCCCC1,-2,-9,0,3,-3,-6
O=C(NCC1CCCO1)c1cccc2ccccc12 (centres undefined),2,2,-3,-7,1,-8
COc1ccc(C2CC(=O)N(C)c3ccccc3S2)cc1OC (centres undefined),-28,28,-14,35,54*,-181
COc1ccc(NC(=O)N(C)C[C@H]2OCCCC[C@H](C)Oc3ccc(NS(=O)(=O)c4c(C)noc4C)cc3C(=O)N([C@H](C)CO)C[C@@H]2C)cc1,nt,4,8,nt,nt,13
COc1ccc(-n2nc(C(=O)NCC(=O)N3CCN(c4ccccc4)CC3)c3ccccc3c2=O)cc1OC,-117,45*,-41,47,14,-74
Cc1noc(C)c1NC(=O)Nc1ccc2c(c1)C(=O)N([C@@H](C)CO)C[C@@H](C)[C@H](CN(C)C(=O)Nc1ccc3c(c1)OCO3)OCCCC[C@@H](C)O2,nt,2,-10,nt,nt,nt
Nn1c(COc2ccccc2)nc2ccccc2c1=O,-10,32,nt,9,8,nt
